# Assay results: PubChem BioAssay (EPA / NIEHS)
# Inconclusive results are not listed. Some structures have more than one record in an assay (separate samples or runs), and their calls can disagree. Activity calls are given as the source filed them. The calls were made as follows, unless noted: active = hit-call score of the fitted dose curve at least 0.9, where 1 is the maximum; inactive = score below 0.9.
# Tests used:
# [1] = target: Bile acid receptor (Homo sapiens) (UniProt Q96RI1); experiment: ATG_FXR_TRANS: Attagene TRANS-FACTORIAL HepG2 Assay for Farnesoid X Receptor (FXR) (AID 2282979; active = hit-call score of the fitted dose curve at least 0.9, where 1 is the maximum;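 also: hits raise reporter mRNA above DMSO so AC50 marks FXR activation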); details: HepG2 Attagene TRANS FXR-GAL4 reporter transcription
# How it was run: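 Chimeric FXR-GAL4 activity in transiently transfected human HepG2 liver cells is scored as induction of reporter mRNA after 24 h of dosing. Detection uses RT-PCR with fluorescent labelling and capillary electrophoresis, with DMSO serving as baseline.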
# [2] = target: Oxysterols receptor LXR-alpha (Homo sapiens) (UniProt Q13133); experiment: ATG_LXRa_TRANS: Attagene TRANS-FACTORIAL HepG2 Assay for human Liver X Receptor alpha (LXRa) (AID 2282980; active = hit-call score of the fitted dose curve at least 0.9, where 1 is the maximum); details: HepG2 Attagene TRANS reporter, LXRa transactivation
# How it was run: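 Transient HepG2 transfectants, 24 h dosing, RT-PCR/CE mRNA reporter quantitation; gain-of-signal vs DMSO.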
# [3] = target: Oxysterols receptor LXR-beta (Homo sapiens) (UniProt P55055); experiment: ATG_LXRb_TRANS: Attagene TRANS-FACTORIAL HepG2 Assay for human Liver X Receptor beta (LXRb) (AID 2282981; active = hit-call score of the fitted dose curve at least 0.9, where 1 is the maximum); details: HepG2 Attagene TRANS GAL4-LXRb reporter, mRNA
# How it was run: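 HepG2 cells transiently transfected with GAL4-UAS reporter units for chimeric NR-Gal4 proteins, dosed for 24 h. Reporter transcripts measured by RT-PCR and capillary electrophoresis; gain-of-signal fitting relative to DMSO.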
# [4] = ATG_M_06_TRANS: Attagene TRANS-FACTORIAL HepG2 Assay for M06 Transcription Factor (Internal Marker) (AID 2282983; active = hit-call score of the fitted dose curve at least 0.9, where 1 is the maximum;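 also: reporter transcript level by RT-PCR then capillary electrophoresis fluorescence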); details: HepG2 Attagene TRANS M06 internal marker reporter
# How it was run: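 Measured by capillary electrophoresis of fluorescently labelled RT-PCR products, this endpoint reflects reporter mRNA in HepG2 cells harbouring exogenous NR-GAL4 reporter constructs after 24 h exposure, with DMSO as baseline.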
# [5] = target: Nuclear receptor subfamily 4 group A member 2 (Homo sapiens) (UniProt P43354); experiment: ATG_NURR1_TRANS: Attagene TRANS-FACTORIAL HepG2 Assay for human Nuclear Receptor Related Protein 1 (NURR1) (AID 2282985; active = hit-call score of the fitted dose curve at least 0.9, where 1 is the maximum); details: HepG2 Attagene TRANS reporter, mRNA readout
# How it was run: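 HepG2 cells transiently transfected with NURR1-Gal4 chimera and GAL4-UAS reporter units; after 24 hr compound exposure, reporter mRNA quantified by RT-PCR and capillary electrophoresis; gain of signal fitted against DMSO.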
# [6] = target: Transcriptional activator Myb (Homo sapiens) (UniProt P10242); experiment: ATG_Myb_CIS: Attagene CIS-FACTORIAL HepG2 Assay for human Myeloblastosis (Myb) Proto-Oncogene Transcription Factor (AID 2282986); details: HepG2 Attagene CIS-FACTORIAL Myb reporter transcription; actives raise or lower the signal
# How it was run: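 Using HepG2 liver cells bearing transiently transfected cis-promoter reporter constructs, the assay measures induction or loss of reporter mRNA after 24 hours of dosing. Detection used fluorescently labeled RT-PCR products separated by capillary electrophoresis.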
# [7] = target: Nuclear respiratory factor 1 (Homo sapiens) (UniProt Q16656); experiment: ATG_NRF1_CIS: Attagene CIS-FACTORIAL HepG2 Assay for human Nuclear Respiratory Factor 1 (NRF1) Orphan Gene (AID 2282987); details: HepG2 NRF1 cis-element reporter, Attagene multiplex; actives raise or lower the signal
# How it was run: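 Reporter mRNA induction or loss in HepG2 cells after 24 h dosing; cis-regulated reporter constructs report endogenous transcription-factor activity. Quantified by RT-PCR/capillary electrophoresis fluorescence, DMSO-referenced.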
# [8] = ATG_NFI_CIS: Attagene CIS-FACTORIAL HepG2 Assay for human Nuclear Factor I (NFI) (AID 2282989); details: HepG2 cis-regulatory reporter, NFI response element transcription; actives raise or lower the signal
# How it was run: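 Reporter transcription driven by endogenous transcription factors in HepG2 cells; 24 h treatment. Quantitation by labelled RT-PCR fragments on capillary electrophoresis, gain- or loss-of-signal relative to DMSO.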
# [9] = target: Myc proto-oncogene protein (Homo sapiens) (UniProt P01106); experiment: ATG_Myc_CIS: Attagene CIS-FACTORIAL HepG2 Assay for human Myelocytomatosis (Myc) Proto-Oncogene Transcription Factor (AID 2282990); details: HepG2, Attagene cis-reporter transcription factor activity; actives raise or lower the signal
# How it was run: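 Fluorescence intensity of reporter-specific cDNA fragments, separated by capillary electrophoresis, gives the signal. Transfected HepG2 cells carrying cis-promoter reporter constructs are incubated with compound for 24 h; DMSO serves as baseline.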
# [10] = ATG_NRF2_ARE_CIS: Attagene CIS-FACTORIAL HepG2 Assay for human Nuclear Factor Erythroid 2 Related Factor 2 (NFR2) response to Antioxidant Response Elements (ARE) (AID 2282992); details: HepG2 Attagene ARE/NRF2 reporter, transcription factor activity; actives raise or lower the signal;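 as to AC50: reporter mRNA level measured by RT-PCR and capillary electrophoresis fluorescence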
# How it was run: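 HepG2 cells transiently transfected with multiplexed cis-regulated reporter transcription units measure endogenous transcription factor activity. Reporter mRNA at 24 h is quantified by RT-PCR, fluorescent labelling and capillary electrophoresis, with bidirectional fitting relative to DMSO.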
# [11] = ATG_Oct_MLP_CIS: Attagene CIS-FACTORIAL HepG2 Assay for human Octamer-Binding Transcription Factor (Oct) (AID 2282993); details: HepG2 Attagene cis-factorial Oct reporter, mRNA; actives raise or lower the signal
# How it was run: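 Transfected HepG2 cells, 24 h treatment. Reporter mRNA quantified by RT-PCR–capillary electrophoresis; bidirectional fitting against DMSO.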
# [12] = target: Cellular tumor antigen p53 (Homo sapiens) (UniProt P04637); experiment: ATG_p53_CIS: Attagene CIS-FACTORIAL HepG2 Assay for human p53 Transcription Factor (AID 2282994); details: HepG2 p53 cis-element reporter, Attagene mRNA; actives raise or lower the signal
# How it was run: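 HepG2 cells transiently transfected with multiplexed cis-regulated reporter transcription units read endogenous TF activity. After 24 h compound exposure, reporter mRNA was quantified by RT-PCR, fluorescent labelling, HpaI digestion and capillary electrophoresis; bidirectional fits versus DMSO baseline.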
# [13] = BSK_3C_uPAR: BioMAP Diversity Plus: 3C Assay for Urokinase-type plasminogen activator receptor (uPAR) Biomarker Activity (AID 2282998); details: BioMAP 3C HUVEC, uPAR biomarker ELISA; actives raise or lower the signal
# How it was run: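 Readout: ELISA for surface uPAR. System: human umbilical vein endothelial primary cells, 24 h after chemical exposure. Analysis: bidirectional fit, DMSO baseline.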
# [14] = BSK_3C_VCAM1: BioMAP Diversity Plus: 3C Assay for Vascular cell adhesion molecule 1 (VCAM1) Biomarker Activity (AID 2282999); details: BioMAP 3C HUVEC, VCAM1 ELISA, cytokine-stimulated; actives raise or lower the signal
# How it was run: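 Human umbilical vein endothelial cells (3C system), biomarker read by ELISA 24 h after dosing; bidirectional fit against DMSO baseline. Cytotoxicity tracked by SRB total-protein staining in parallel cultures at biomarker time.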
# [15] = BSK_4H_Eotaxin3: BioMAP Diversity Plus: 4H Assay for Eotaxin 3 Biomarker Activity (AID 2283000); details: primary human endothelial cells (HUVEC); actives raise or lower the signal;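 as to outcome: CCL26 protein level quantified by ELISA in parallel with SRB cytotoxicity check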
# How it was run: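 Endothelial primary cells (human umbilical vein) exposed to compound for 24 h. ELISA detection of Eotaxin-3.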
# [16] = target: Glucocorticoid receptor (Homo sapiens) (UniProt P04150); experiment: ATG_GR_TRANS: Attagene TRANS-FACTORIAL HepG2 Assay for human Glucocorticoid Receptor (GR) (AID 2282978; active = hit-call score of the fitted dose curve at least 0.9, where 1 is the maximum;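 also: activators score as hits since higher reporter transcript over DMSO is fitted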); details: HepG2 Attagene TRANS GR reporter, mRNA transcription
# How it was run: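 Transiently transfected HepG2 cells express chimeric NR-GAL4 proteins acting on GAL4-UAS reporter units. Compounds are applied for 24 h. mRNA induction over DMSO is measured by capillary electrophoresis.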
# [17] = ATG_NF_kB_CIS: Attagene CIS-FACTORIAL HepG2 Assay for human Nuclear Factor Kappa B (NF-kB) (AID 2282991); details: HepG2 Attagene cis-factorial NF-kB reporter mRNA; actives raise or lower the signal
# How it was run: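 DMSO served as negative control and baseline for bidirectional curve fitting. Transiently transfected HepG2 cells were dosed for 24 h, then reporter transcripts were measured by RT-PCR with capillary electrophoresis detection.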
# [18] = BSK_3C_TissueFactor: BioMAP Diversity Plus: 3C Assay for Tissue Factor Biomarker Activity (AID 2282997); details: BioMAP 3C HUVEC, tissue factor biomarker readout; actives raise or lower the signal
# How it was run: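 Values derive from bidirectional curve fitting against DMSO of Tissue Factor ELISA signals, taken 24 h after dosing primary human umbilical vein endothelial cells.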
# [19] = ATG_M_32_TRANS: Attagene TRANS-FACTORIAL HepG2 Assay for M32 Transcription Factor (Internal Marker) (AID 2282984; active = hit-call score of the fitted dose curve at least 0.9, where 1 is the maximum;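 also: transcript level of a background control reporter unit measured by RT-PCR and capillary electrophoresis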); details: HepG2 Attagene TRANS M32 internal marker reporter
# How it was run: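 HepG2 cells transiently transfected with GAL4-UAS reporter units, dosed for 24 hours. Reporter mRNA quantified by RT-PCR, 6-FAM labelling, HpaI digestion and capillary electrophoresis; internal-marker signal fitted upward relative to DMSO.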
# [20] = target: Hepatocyte nuclear factor 4-alpha (Homo sapiens) (UniProt P41235); experiment: ATG_HNF4a_TRANS: Attagene TRANS-FACTORIAL HepG2 Assay for human Hepatocyte Nuclear Factor 4 alpha (HNF4a) (AID 2282982; active = hit-call score of the fitted dose curve at least 0.9, where 1 is the maximum); details: HepG2 HNF4a transactivation reporter, mRNA readout
# How it was run: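 HepG2 cells transiently transfected with HNF4a-Gal4 chimera and GAL4-UAS reporter units, dosed for 24 h. Reporter mRNA measured by RT-PCR, fluorescent primer extension and capillary electrophoresis; gain-of-signal fitted relative to DMSO.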
# Sequence of Glucocorticoid receptor (Homo sapiens) (P04150 whole entry, looked up, the tested form may be a part): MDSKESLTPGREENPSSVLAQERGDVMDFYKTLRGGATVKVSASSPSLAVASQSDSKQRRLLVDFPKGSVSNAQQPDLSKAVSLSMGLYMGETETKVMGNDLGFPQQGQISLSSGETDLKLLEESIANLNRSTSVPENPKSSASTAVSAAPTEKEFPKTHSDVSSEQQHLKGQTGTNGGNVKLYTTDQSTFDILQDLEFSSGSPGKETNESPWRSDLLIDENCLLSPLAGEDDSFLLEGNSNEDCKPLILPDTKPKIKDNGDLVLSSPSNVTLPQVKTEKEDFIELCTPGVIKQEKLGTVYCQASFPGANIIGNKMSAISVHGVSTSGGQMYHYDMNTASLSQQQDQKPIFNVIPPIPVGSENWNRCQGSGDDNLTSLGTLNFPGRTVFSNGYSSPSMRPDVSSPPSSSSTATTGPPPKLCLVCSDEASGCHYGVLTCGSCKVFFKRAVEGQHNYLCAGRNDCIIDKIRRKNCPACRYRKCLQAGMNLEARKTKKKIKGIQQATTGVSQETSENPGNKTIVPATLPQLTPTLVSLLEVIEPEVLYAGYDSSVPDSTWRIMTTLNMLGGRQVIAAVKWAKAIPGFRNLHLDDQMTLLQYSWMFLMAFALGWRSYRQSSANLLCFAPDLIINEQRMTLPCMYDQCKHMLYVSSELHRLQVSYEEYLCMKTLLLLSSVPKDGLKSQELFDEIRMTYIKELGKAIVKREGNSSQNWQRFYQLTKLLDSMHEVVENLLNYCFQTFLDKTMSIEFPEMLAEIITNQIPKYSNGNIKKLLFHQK
# Sequence of Oxysterols receptor LXR-alpha (Homo sapiens) (Q13133 whole entry, looked up): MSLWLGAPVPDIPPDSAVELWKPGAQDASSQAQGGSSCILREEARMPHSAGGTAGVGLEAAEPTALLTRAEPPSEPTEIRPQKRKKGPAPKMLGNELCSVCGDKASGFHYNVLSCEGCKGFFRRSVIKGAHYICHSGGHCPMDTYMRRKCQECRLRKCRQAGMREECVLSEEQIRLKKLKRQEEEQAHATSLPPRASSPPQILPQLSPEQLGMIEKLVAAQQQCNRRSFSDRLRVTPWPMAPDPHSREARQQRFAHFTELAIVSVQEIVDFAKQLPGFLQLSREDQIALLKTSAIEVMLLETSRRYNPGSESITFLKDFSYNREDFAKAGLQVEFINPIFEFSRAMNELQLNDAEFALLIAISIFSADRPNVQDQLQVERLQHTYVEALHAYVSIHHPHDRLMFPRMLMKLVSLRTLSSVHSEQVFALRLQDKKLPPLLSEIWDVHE
# Sequence of Transcriptional activator Myb (Homo sapiens) (P10242 whole entry, looked up): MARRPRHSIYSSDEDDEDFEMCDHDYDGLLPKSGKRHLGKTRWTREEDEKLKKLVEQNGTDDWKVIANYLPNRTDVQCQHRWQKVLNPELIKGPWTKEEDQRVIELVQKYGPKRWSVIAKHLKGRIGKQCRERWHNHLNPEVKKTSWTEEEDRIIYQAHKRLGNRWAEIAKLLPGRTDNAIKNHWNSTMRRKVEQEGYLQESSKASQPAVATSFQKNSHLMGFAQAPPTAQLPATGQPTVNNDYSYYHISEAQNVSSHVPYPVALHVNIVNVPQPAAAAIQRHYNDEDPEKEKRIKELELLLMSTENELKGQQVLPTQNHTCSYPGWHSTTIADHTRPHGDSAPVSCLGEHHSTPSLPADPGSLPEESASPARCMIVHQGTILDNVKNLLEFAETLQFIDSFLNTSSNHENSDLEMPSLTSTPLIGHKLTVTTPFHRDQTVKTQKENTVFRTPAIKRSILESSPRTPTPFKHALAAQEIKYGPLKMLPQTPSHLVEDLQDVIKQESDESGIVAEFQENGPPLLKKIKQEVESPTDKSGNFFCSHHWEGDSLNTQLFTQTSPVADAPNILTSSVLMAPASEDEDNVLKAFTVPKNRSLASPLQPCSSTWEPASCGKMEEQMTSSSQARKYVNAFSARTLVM
# Sequence of Oxysterols receptor LXR-beta (Homo sapiens) (P55055 whole entry, looked up, the tested form may be a part): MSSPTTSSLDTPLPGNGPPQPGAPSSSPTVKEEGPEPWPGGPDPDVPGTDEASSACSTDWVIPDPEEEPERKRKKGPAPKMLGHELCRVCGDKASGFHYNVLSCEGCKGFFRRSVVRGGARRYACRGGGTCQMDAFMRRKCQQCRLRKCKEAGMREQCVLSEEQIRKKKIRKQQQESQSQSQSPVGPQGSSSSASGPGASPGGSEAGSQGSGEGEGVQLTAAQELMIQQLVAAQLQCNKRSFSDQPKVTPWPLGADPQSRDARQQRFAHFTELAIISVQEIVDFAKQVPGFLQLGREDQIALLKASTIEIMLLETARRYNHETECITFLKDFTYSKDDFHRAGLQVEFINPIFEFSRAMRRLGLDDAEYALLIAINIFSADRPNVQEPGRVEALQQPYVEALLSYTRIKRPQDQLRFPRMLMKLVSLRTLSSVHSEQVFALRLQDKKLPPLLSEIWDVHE
# Sequence of Cellular tumor antigen p53 (Homo sapiens) (P04637 whole entry, looked up): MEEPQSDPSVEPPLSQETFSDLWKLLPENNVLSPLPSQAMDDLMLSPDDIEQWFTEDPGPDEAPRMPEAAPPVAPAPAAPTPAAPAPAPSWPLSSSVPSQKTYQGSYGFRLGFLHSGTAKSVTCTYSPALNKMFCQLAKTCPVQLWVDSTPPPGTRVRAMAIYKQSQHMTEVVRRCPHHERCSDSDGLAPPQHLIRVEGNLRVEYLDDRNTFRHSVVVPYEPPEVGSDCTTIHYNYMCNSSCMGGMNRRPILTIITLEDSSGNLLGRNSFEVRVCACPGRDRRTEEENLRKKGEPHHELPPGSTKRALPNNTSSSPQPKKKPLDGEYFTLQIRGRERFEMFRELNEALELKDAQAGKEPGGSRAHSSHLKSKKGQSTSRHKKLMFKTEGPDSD
# Sequence of Myc proto-oncogene protein (Homo sapiens) (P01106 whole entry, looked up, the tested form may be a part): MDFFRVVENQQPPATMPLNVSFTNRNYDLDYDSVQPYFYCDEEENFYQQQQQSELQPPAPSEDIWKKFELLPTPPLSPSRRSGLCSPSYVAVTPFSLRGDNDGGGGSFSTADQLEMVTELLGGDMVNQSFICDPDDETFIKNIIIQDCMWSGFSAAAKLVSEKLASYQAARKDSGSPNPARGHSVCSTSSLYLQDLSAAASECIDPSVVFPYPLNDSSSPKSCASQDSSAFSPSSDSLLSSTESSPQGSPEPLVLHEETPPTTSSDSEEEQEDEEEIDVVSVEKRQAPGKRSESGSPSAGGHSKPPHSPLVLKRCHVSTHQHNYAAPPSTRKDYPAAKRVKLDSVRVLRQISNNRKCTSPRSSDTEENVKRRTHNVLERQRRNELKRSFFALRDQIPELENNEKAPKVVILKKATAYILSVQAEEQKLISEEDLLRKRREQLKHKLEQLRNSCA
# Sequence of Nuclear respiratory factor 1 (Homo sapiens) (Q16656 whole entry, looked up): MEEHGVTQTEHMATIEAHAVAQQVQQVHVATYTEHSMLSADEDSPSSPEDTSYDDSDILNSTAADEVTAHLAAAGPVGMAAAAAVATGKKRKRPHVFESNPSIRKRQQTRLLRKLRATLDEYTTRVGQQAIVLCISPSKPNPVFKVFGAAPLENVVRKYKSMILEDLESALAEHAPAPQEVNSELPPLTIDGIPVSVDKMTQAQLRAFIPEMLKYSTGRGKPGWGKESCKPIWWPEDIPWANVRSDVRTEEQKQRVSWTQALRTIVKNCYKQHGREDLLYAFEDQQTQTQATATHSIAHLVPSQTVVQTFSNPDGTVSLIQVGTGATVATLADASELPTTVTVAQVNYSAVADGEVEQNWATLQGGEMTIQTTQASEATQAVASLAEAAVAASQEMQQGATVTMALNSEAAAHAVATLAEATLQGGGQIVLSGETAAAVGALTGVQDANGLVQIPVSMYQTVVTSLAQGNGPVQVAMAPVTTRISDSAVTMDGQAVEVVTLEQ
# Sequence of Nuclear receptor subfamily 4 group A member 2 (Homo sapiens) (P43354 whole entry, looked up, the tested form may be a part): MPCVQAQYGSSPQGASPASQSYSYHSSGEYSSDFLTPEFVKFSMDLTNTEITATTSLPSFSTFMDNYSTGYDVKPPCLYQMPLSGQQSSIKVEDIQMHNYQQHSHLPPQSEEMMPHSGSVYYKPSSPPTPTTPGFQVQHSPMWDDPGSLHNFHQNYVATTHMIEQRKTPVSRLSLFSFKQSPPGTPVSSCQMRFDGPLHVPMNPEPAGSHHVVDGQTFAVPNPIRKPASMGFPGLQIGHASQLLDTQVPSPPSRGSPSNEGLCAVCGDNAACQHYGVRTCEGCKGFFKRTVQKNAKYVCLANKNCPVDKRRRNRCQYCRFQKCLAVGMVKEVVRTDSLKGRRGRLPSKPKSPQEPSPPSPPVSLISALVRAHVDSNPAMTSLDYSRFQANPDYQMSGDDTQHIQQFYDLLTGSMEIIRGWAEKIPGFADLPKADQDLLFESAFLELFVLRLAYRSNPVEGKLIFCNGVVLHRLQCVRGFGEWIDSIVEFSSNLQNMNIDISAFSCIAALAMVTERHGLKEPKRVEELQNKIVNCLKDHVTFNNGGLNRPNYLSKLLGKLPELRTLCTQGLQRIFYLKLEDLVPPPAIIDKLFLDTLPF
# Sequence of Bile acid receptor (Homo sapiens) (Q96RI1 whole entry, looked up, the tested form may be a part): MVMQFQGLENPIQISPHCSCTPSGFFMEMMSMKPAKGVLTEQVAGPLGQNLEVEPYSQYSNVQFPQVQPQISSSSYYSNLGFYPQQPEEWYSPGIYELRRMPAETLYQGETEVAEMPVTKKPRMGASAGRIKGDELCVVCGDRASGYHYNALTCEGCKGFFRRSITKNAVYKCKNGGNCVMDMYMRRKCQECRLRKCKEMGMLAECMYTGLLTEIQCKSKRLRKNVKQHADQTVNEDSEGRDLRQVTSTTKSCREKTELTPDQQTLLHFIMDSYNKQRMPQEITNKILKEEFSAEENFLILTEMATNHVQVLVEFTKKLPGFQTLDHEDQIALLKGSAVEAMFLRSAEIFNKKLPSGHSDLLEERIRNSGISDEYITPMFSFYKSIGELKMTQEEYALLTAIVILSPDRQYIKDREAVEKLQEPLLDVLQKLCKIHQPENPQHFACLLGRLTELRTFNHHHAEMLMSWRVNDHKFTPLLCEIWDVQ
smiles,measurement,setting,value
Cc1ncc(CO)c(CO)c1O,outcome,[1],inactive
same,outcome,[2],inactive
same,outcome,[3],inactive
same,outcome,[4],inactive
same,outcome,[5],inactive
same,outcome,[6],inactive
same,outcome,[7],inactive
same,outcome,[8],inactive
same,outcome,[9],inactive
same,outcome,[10],inactive
same,outcome,[11],inactive
same,outcome,[12],inactive
same,outcome,[13],inactive
same,outcome,[14],inactive
same,outcome,[15],inactive
c1ccc2n[nH]nc2c1,outcome,[16],inactive
same,outcome,[2],inactive
same,outcome,[4],inactive
same,outcome,[6],inactive
same,outcome,[7],inactive
same,outcome,[8],inactive
same,outcome,[9],inactive
same,outcome,[17],inactive
same,outcome,[10],inactive
same,outcome,[11],inactive
same,outcome,[12],inactive
same,outcome,[18],inactive
same,outcome,[13],inactive
same,outcome,[14],inactive
same,outcome,[15],inactive
CCCCCCCC[Si](OCC)(OCC)OCC,outcome,[16],inactive
same,outcome,[2],inactive
same,outcome,[3],inactive
same,outcome,[4],inactive
same,outcome,[19],inactive
same,outcome,[6],inactive
same,AC50,[7],147 µM (active)
same,outcome,[7],inactive
same,AC50,[8],155 µM (active)
same,outcome,[8],inactive
same,outcome,[9],inactive
same,outcome,[17],inactive
same,outcome,[11],inactive
same,AC50,[12],78.4 µM (active)
same,outcome,[12],inactive
same,outcome,[18],inactive
same,outcome,[13],inactive
same,AC50,[14],18.9 µM (active)
same,AC50,[15],30.9 µM (active)
Oc1ccccc1,outcome,[2],inactive
same,outcome,[3],inactive
same,outcome,[20],inactive
same,outcome,[19],inactive
same,outcome,[5],inactive
same,outcome,[6],inactive
same,outcome,[7],inactive
same,outcome,[8],inactive
same,outcome,[9],inactive
same,outcome,[10],inactive
same,outcome,[11],inactive
same,outcome,[12],inactive
same,outcome,[18],inactive
same,outcome,[13],inactive
same,outcome,[14],inactive
same,outcome,[15],inactive
OC12N=C(c3ccccc3)SC1Cc1cc(Cl)ccc12 (configuration not stated),outcome,[1],inactive
same,outcome,[2],inactive
same,outcome,[3],inactive
same,outcome,[20],inactive
same,outcome,[19],inactive
same,outcome,[5],inactive
same,outcome,[6],inactive
same,outcome,[7],inactive
same,outcome,[8],inactive
same,outcome,[9],inactive
same,AC50,[10],3.75 µM (active)
same,outcome,[11],inactive
same,outcome,[12],inactive
same,AC50,[18],5.1 µM (active)
same,outcome,[13],inactive
same,outcome,[14],inactive
same,AC50,[15],20 µM (active)
